Shown are actives, neighbours in structure and some others; about 2.4% of the full set was active somewhere.
D2 PAM-1 – D2 dopamine receptor (human) potentiation; AID 485347; 340,000 tested, 0.34% active; potentiation, % at 10 µM; HEK293 T-REx D2, calcium flux, EC20 dopamine potentiation;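 active means potentiation over 3 SD above the plate norm, cut at about 30% in these data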
Target sequence (P14416 whole entry, looked up): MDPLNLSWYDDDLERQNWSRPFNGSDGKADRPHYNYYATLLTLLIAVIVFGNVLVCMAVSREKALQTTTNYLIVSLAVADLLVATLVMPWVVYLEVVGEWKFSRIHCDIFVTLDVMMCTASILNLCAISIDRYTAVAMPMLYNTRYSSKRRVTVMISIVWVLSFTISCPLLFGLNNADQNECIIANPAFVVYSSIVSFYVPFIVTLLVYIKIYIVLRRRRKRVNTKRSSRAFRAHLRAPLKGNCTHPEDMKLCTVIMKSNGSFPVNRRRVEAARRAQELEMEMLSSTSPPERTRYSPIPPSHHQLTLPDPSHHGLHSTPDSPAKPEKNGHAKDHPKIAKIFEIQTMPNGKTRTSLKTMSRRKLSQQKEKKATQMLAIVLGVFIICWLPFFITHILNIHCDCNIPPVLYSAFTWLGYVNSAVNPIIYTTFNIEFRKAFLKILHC
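Potentiation of an EC20 dopamine calcium response measured kinetically over 180 s, after a preceding 180 s compound-only read flagging agonists. Cells: inducible Hek293 Trex D2 line, 4000/well, cultured overnight at 30 C before dye loading.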
D2 antagonist – D2 dopamine receptor (human) antagonism; HEK293 TREx D2 cells, calcium flux, dopamine EC80; inhibition, % at 10 µM; 340,000 tested, 2% active; AID 485344; in the data active means inhibition above about 30%; inactive means below that, where a call was filed
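HEK293 T-REx D2 cells, tet-induced, calcium dye no-wash. Cpd pintool add, 180 s kinetic, then EC80 DA, 180 s kinetic. Ca flux read.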
D2 ag-1 – D2 dopamine receptor (human) agonism; HEK293 T-REx D2 cells, calcium flux agonist mode; activation, % at 2 µM; 340,000 tested, 0.53% active;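 active means activation over 3 SD above normal in the single-dose calcium agonist read, cut at about 30% in these data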
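HEK293 Trex D2 cells, tetracycline-induced, o/n 30 C 5% CO2; no-wash Ca dye, RT 30–90 min; 10-cycle baseline, 23 nl cpd added, kinetic Ca read 180 s; agonist hits = positive Ca response.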
D2 ag-2 – agonists of human D2 dopamine receptor (beta-arrestin) | DiscoveRx PathHunter D2 beta-arrestin, luminescence, 90 min; 100% = 57 uM dopamine signal | AID 624465 | 360,000 tested, 0.084% active | P14416 | activation, % (concentration not given with the values); in the data active means activation above about 40%
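Agonist mode: compounds alone added to overnight-plated D2 PathHunter cells for 90 min at 37 C, with 57 uM final dopamine (EC100) defining full response. Beta-arrestin recruitment detected by chemiluminescent reagent, read after 1 h at ambient temperature.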
D2 PAM-2 – potentiates the human D2 dopamine receptor allosterically. potentiation, % (test concentration not listed). 360,000 tested, 0.23% active. DiscoveRx D2 beta-arrestin cells, luminescence, 90 min; 100% = 57 uM dopamine signal; in the data active means potentiation above about 50%
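D2 cells co-treated with compound plus 50 nM dopamine (EC20) for 90 min at 37 deg C to detect potentiation. Beta-arrestin recruitment was read as enzyme-fragment luminescence after 1 h at ambient temperature. Full response was set by 57 uM dopamine.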
Of the large screens only hits and unclear results are named; the others gave an inactive call.

Nc1nc(Nc2ccccc2F)nc(N2CCCC2)c1[N+](=O)[O-]	none
COC(=O)CC(NS(=O)(=O)c1cccs1)c1ccc2c(c1)OCO2 (stereo unspecified)	none
NC(=O)c1noc(C(=O)N(CC(=O)NC2CCCC2)Cc2ccc3c(c2)OCO3)c1N	D2 antagonist 37
Cc1ccc(-c2cn3nc(N4CCCC(C(=O)Nc5ccc(F)cc5)C4)sc3n2)cc1 (stereo unspecified)	none (no result: D2 antagonist, D2 ag-2, D2 PAM-2)
COc1cc(/C=N\NC(=O)c2ccc(C)nc2)ccc1OC(=O)c1ccco1	D2 antagonist 34
CCc1ccc(-n2c(=O)c3sc4ccccc4c3n(CC(=O)N3CCCC3)c2=O)cc1	none (no result: D2 antagonist, D2 ag-1, D2 ag-2, D2 PAM-2)
COc1cccc(C(=O)/C=C/Nc2ccc(S(=O)(=O)Nc3cc(OC)nc(OC)n3)cc2)c1	none
CCC(C)c1ccccc1NC(=O)COC(=O)c1ccc2[nH]c3c(c2c1)CCCC3 (stereo unspecified)	D2 antagonist 71
O=C1NCCCCC1NC1CC(=O)N(c2ccccc2)C1=O (stereo unspecified)	none (no result: D2 PAM-1, D2 antagonist, D2 ag-1)
CC(=O)c1ccc(OCC(O)CN2CCOCC2)cc1 (stereo unspecified)	none
O=C(CSc1ccccn1)Nc1cccc2ccccc12	D2 PAM-1 33.9
OC(COc1ccccc1)CN1CCN(Cc2ccc3c(c2)OCO3)CC1 (stereo unspecified)	D2 antagonist 36
CCCN(CCC)CCCNC(=S)Nc1ccc2nc(N3CCCC3)cc(C)c2c1	none
O=C1CCC(C(=O)OC(C(=O)Nc2cc(Cl)cc(Cl)c2)c2ccccc2)=NN1 (stereo unspecified)	D2 antagonist 33.5
CC1(C(=O)OCC(=O)NCc2ccc(Cl)cc2)CC1(Cl)Cl (stereo unspecified)	none (no result: D2 PAM-1, D2 antagonist, D2 ag-1)
O=C(CN1CCN(C2CCCCC2)CC1)c1c[nH]c2ccccc12	D2 antagonist 41.6
CCOC(=O)c1c(C)c(-c2ccccc2)n(CC(=O)NC2CCCCCC2)c1C	none (no result: D2 PAM-1, D2 antagonist, D2 ag-2, D2 PAM-2)
COc1cccc(CNCCSc2nnnn2C)c1OCc1ccccc1F	none (no result: D2 antagonist, D2 ag-2, D2 PAM-2)
CCN1C(=O)c2ccccc2Sc2ccc(NC(=O)Nc3cccc([N+](=O)[O-])c3C)cc21	none (no result: D2 antagonist, D2 ag-2, D2 PAM-2)
Cc1csc2ncnc(NC3CCN(Cc4ccccc4)CC3)c12	D2 antagonist 79
COc1ccc(-n2nc([N+](=O)[O-])c(=NCCCN3CCCC3=O)n2O)cc1	none
CCC1CCCCN1CCCNC(=O)c1cc2c(=O)oc3ccc(C)cc3c2s1 (stereo unspecified)	D2 antagonist 36
COc1ccc(-c2nc(SCC(=O)Nc3ccc4c(c3)OCCO4)c(-c3ccc(C)cc3)[nH]2)cc1OC	none (no result: D2 antagonist, D2 ag-1, D2 ag-2, D2 PAM-2)
CN(C(=S)Nc1ccc(Oc2ccccc2)cc1)c1ccc(O)cc1	D2 ag-2 inconclusive, D2 PAM-2 82
Cc1ccc2c(=O)cc(C(=O)Nc3c(C)n(C)n(-c4ccccc4)c3=O)oc2c1	none (no result: D2 antagonist, D2 ag-2, D2 PAM-2)
COc1ccc(Cn2c(=O)c3oc4ccccc4c3n(CC(=O)Nc3c(C)cccc3C)c2=O)cc1	none (no result: D2 antagonist, D2 ag-1, D2 ag-2, D2 PAM-2)
O=C(COc1cccnc1[N+](=O)[O-])Nc1ccc(F)cc1	none (no result: D2 PAM-1, D2 antagonist, D2 ag-1)
Cc1ccc(/C=C/C(=O)Oc2ccc(C#N)cc2)o1	D2 antagonist 48 (no result: D2 ag-2, D2 PAM-2)
COc1ccc(NC(=O)CN2CCN(S(=O)(=O)c3ccc(Br)cc3)CC2)c(OC)c1	none
CCN(CC)S(=O)(=O)c1ccc(NC(=O)c2ccc(CN3CCOCC3)cc2)cc1	D2 PAM-1 30
O=C(NCc1nc(-c2ccc(Cl)cc2)no1)c1ccco1	D2 antagonist 34
Cc1ccc(C#N)c(SCCN2CCCCC2)n1	D2 antagonist 34
COC(=O)c1ccc(CNC(=O)c2ccc(S(=O)(=O)N(C)c3ccccc3OC)cc2)cc1	D2 antagonist 49
CC(=O)c1ccc(NC(=O)N[C@@H](CC(C)C)C(=O)O)cc1	none
CCN(CC)CCCNC(=O)CCCn1ncn2c(cc3occc32)c1=O	none (no result: D2 antagonist, D2 ag-2, D2 PAM-2)
COc1cc2c(=O)c(S(=O)(=O)c3ccc(C)cc3)cn(Cc3cccc(C)c3)c2cc1OC	none (no result: D2 antagonist, D2 ag-2, D2 PAM-2)
Cn1nc(C(F)(F)F)c2cc(C(=O)Nc3ccc(Cl)cc3)sc21	D2 antagonist 64
CCOC(=O)C1(c2csc(N)n2)COC(=O)C1 (stereo unspecified)	D2 antagonist 43.7
CCCCCCN(C(=O)CCCCCN1C(=O)NC(c2ccc(-c3ccccc3)cc2)C(C(=O)OCc2ccccc2)=C1C)C(C(=O)NCCCC)c1ccccn1 (stereo unspecified)	D2 antagonist 31.0 (no result: D2 ag-2, D2 PAM-2)
CCc1ccccc1NC(=O)Nc1nnc(N(C)Cc2ccccc2)s1	none (no result: D2 antagonist, D2 ag-2, D2 PAM-2)
O=C(O)CCn1nnc(-c2cccs2)n1	none
CCN1CCN(c2nc(Nc3cccc(C)c3)nc(N)c2[N+](=O)[O-])CC1	D2 antagonist 85
Cc1cc(Nc2cccc(Cl)c2)nc2ccc(NC(=O)COc3ccc(Cl)cc3)cc12	none (no result: D2 antagonist, D2 ag-2, D2 PAM-2)
O=C(NCc1ccc(F)cc1)c1cc2sccc2n1Cc1ccc(F)cc1	D2 PAM-1 31.2 (no result: D2 ag-2, D2 PAM-2)
CCOC(=O)c1cccc(Nc2ncnc3ccccc23)c1	D2 PAM-1 34.1
Cc1ccc(-c2nnc(SCC(=O)N3CCc4ccccc43)o2)cc1	none (no result: D2 antagonist, D2 ag-2, D2 PAM-2)
O=C1Nc2ccccc2Nc2ccccc21	none
COc1ccc(OC)c(NC(=O)CCN2CCN(C)CC2)c1	none
CCOC(=O)CC1Sc2ccccc2NC1=O (stereo unspecified)	none (no result: D2 ag-1)
COc1ccc(CC2CC(=O)N(c3ccc(C)cc3)C2=O)cc1 (stereo unspecified)	none
Cc1ccc(CNC(=O)C(NS(=O)(=O)c2ccc3nc(C)sc3c2)C(C)C)cc1 (stereo unspecified)	none
CC1CC(C)CN(CC(O)COC2CC(C)CC(C)(C)C2)C1 (stereo unspecified)	none (no result: D2 PAM-1, D2 antagonist, D2 ag-1)
O=c1c2ccccc2nc(SCc2cc(F)cc3c2OCOC3)n1Cc1ccco1	none
Cc1ccc(C)c(OCC(=O)N(Cc2nnc(-c3ccccc3Cl)o2)C2CC2)c1	D2 antagonist 33.4
CC(C)(C)C(=O)OCc1cc(=O)n2nc(C3CC3)sc2n1	none (no result: D2 antagonist, D2 ag-1, D2 ag-2, D2 PAM-2)
CC(C)c1ccc(N=c2c([N+](=O)[O-])nn(-c3ccc4c(c3)OCCO4)n2O)cc1	D2 PAM-2 71
O=C(Nc1ccc2nc3n(c(=O)c2c1)CCCCC3)C(=O)N1CCN(c2ccc(F)cc2)CC1	D2 antagonist 34.3
CS(=O)(=O)N1CCN(c2ccc(NC(=S)NC(=O)c3ccccc3[N+](=O)[O-])cc2)CC1	D2 antagonist 33
CCc1cnc2c(c1SCCC(C)C)c(=O)n(C)c(=O)n2C	none (no result: D2 antagonist, D2 ag-2, D2 PAM-2)
Cc1ccc(SCc2cc(-c3ccc(Cl)cc3)no2)cc1	D2 PAM-1 31.7 (no result: D2 antagonist, D2 ag-1)
Cc1ccc(NC(=O)C(=O)NCC(c2ccc3c(c2)OCO3)N2CCN(c3ccccc3)CC2)cc1 (stereo unspecified)	none (no result: D2 antagonist, D2 ag-1, D2 ag-2, D2 PAM-2)
COc1ccc(C(=O)NCc2nnc(SCC(=O)Nc3ccc(F)cc3)n2-c2ccccc2)cc1	none (no result: D2 antagonist, D2 ag-2, D2 PAM-2)
COc1cccc(-c2cc3c(-n4cccc4)ncnc3o2)c1	D2 antagonist 37

Screening data from PubChem.
